# In the supplement of paper PMC10037445:
# Over roughly 2,900 compounds, “NF-kB SEAP reporter activity, fold change vs agonist alone” has its median near 0.99; the highest 2% begin near 2.6. Many of the other results were omitted from the sample, so the highest values are more common in it than they were.
# Assays:
# RAW-Dual [1] = assay: NF-kB SEAP reporter activity, fold change vs agonist alone; higher = enhanced NF-kB activity
# Outline: (§1)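 After 50 nL of library stock was delivered by pin tool to RAW-Dual macrophages (50,000 cells/well, DMEM, 384-well plates), a PRR agonist was added 1 h later and the plates were kept at 37 °C, 5% CO2. Twenty hours later, IRF was read from supernatant by QuantiLuc luminescence and NF-κB by QuantiBlue absorbance at 620 nm. Reporter activity is stated as fold change over agonist-alone wells. Wells with IncuCyte confluency under 70% of agonist controls in both mask sets were counted as cytotoxic.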
# RAW-Dual [2] = assay: NF-kB SEAP reporter activity, fold change vs agonist alone; cytotoxicity flag (confluency mask): not cytotoxic; higher = enhanced NF-kB activity
# Outline: as §1
# RAW-Dual [3] = assay: NF-kB SEAP reporter activity, fold change vs agonist alone; cytotoxicity flag (confluency mask): cytotoxic (confluency <70% of control); higher = enhanced NF-kB activity
# Outline: as §1
# [4] = library stock concentration (final ~1000-fold dilution): 10 mM, cytotoxicity flag (confluency mask): not cytotoxic, agonist: MPLA (TLR4) […]
# [5] = agonist: ODN 1826 (TLR9) 0.5 ug/mL
# [6] = agonist: Pam2CSK4 (TLR2/6) 0.1 ug/mL
# [7] = agonist: Pam3CSK4 (TLR2/1) 0.1 ug/mL
# [8] = library stock concentration (final ~1000-fold dilution): 10 mM, cytotoxicity flag (confluency mask): cytotoxic (confluency <70% of control), agonist: Imiquimod (TLR7) […]
# [9] = library stock concentration (final ~1000-fold dilution): 10 mM, cytotoxicity flag (confluency mask): cytotoxic (confluency <70% of control), agonist: MPLA (TLR4) […]
# [10] = library stock concentration (final ~1000-fold dilution): 10 mM, cytotoxicity flag (confluency mask): not cytotoxic, agonist: Imiquimod (TLR7) […]
smiles,measurement,setting,value
O=P(O)(O)Oc1cccc2ccccc12,NF-kB SEAP reporter activity,RAW-Dual [1]; [4],1.08
O=P(O)(O)Oc1cccc2ccccc12 (library stock concentration (final ~1000-fold dilution): 10 mM),NF-kB SEAP reporter activity,RAW-Dual [2]; agonist: LPS (TLR4) 0.1 ug/mL,1.05
same,NF-kB SEAP reporter activity,RAW-Dual [2]; [5],0.917
same,NF-kB SEAP reporter activity,RAW-Dual [2]; [6],1.16
same,NF-kB SEAP reporter activity,RAW-Dual [2]; [7],0.879
O=C(/C=C/c1cncc(F)c1)c1c(-c2ccccc2)c2cc(Cl)ccc2[nH]c1=O,NF-kB SEAP reporter activity,RAW-Dual [1]; [8],0.157
same,NF-kB SEAP reporter activity,RAW-Dual [1]; [9],0.259
O=C(/C=C/c1cncc(F)c1)c1c(-c2ccccc2)c2cc(Cl)ccc2[nH]c1=O (library stock concentration (final ~1000-fold dilution): 10 mM),NF-kB SEAP reporter activity,RAW-Dual [3]; agonist: LPS (TLR4) 0.1 ug/mL,0.257
same,NF-kB SEAP reporter activity,RAW-Dual [3]; [5],0.212
same,NF-kB SEAP reporter activity,RAW-Dual [3]; [6],0.0981
same,NF-kB SEAP reporter activity,RAW-Dual [3]; [7],0.253
COC1/C=C/OC2(C)Oc3c(C)c(O)c4c(O)c(c(/C=N/N5CCN(C6CCCC6)CC5)c(O)c4c3C2=O)NC(=O)/C(C)=C/C=C/C(C)C(O)C(C)C(O)C(C)C(OC(C)=O)C1C (stereo not given) (library stock concentration (final ~1000-fold dilution): 10 mM),NF-kB SEAP reporter activity,RAW-Dual [2]; agonist: LPS (TLR4) 0.1 ug/mL,1.56
same,NF-kB SEAP reporter activity,RAW-Dual [2]; [5],0.892
same,NF-kB SEAP reporter activity,RAW-Dual [2]; [6],0.643
same,NF-kB SEAP reporter activity,RAW-Dual [2]; [7],0.742
COC1/C=C/OC2(C)Oc3c(C)c(O)c4c(O)c(c(/C=N/N5CCN(C6CCCC6)CC5)c(O)c4c3C2=O)NC(=O)/C(C)=C/C=C/C(C)C(O)C(C)C(O)C(C)C(OC(C)=O)C1C (stereo not given),NF-kB SEAP reporter activity,RAW-Dual [1]; [10],1.11
same,NF-kB SEAP reporter activity,RAW-Dual [1]; [4],0.969
O=C(O)CC[C@@H](O)C(=O)O (library stock concentration (final ~1000-fold dilution): 10 mM water),NF-kB SEAP reporter activity,RAW-Dual [2]; agonist: LPS (TLR4) 0.1 ug/mL,1.44
same,NF-kB SEAP reporter activity,RAW-Dual [2]; [5],1.16
same,NF-kB SEAP reporter activity,RAW-Dual [2]; [6],1.17
same,NF-kB SEAP reporter activity,RAW-Dual [2]; [7],1.12
O=C(O)CC[C@@H](O)C(=O)O,NF-kB SEAP reporter activity,"RAW-Dual [1]; library stock concentration (final ~1000-fold dilution): 10 mM water, cytotoxicity flag (confluency mask): not cytotoxic, agonist: Imiquimod (TLR7) […]",0.93
same,NF-kB SEAP reporter activity,"RAW-Dual [1]; library stock concentration (final ~1000-fold dilution): 10 mM water, cytotoxicity flag (confluency mask): not cytotoxic, agonist: MPLA (TLR4) […]",1.07
CC1(C)OCC(COC(=O)CCc2ccc(OCC(O)CNCCNC(=O)N3CCOCC3)cc2)O1.Cl (stereo not given) (library stock concentration (final ~1000-fold dilution): 10 mM),NF-kB SEAP reporter activity,RAW-Dual [2]; agonist: LPS (TLR4) 0.1 ug/mL,0.799
same,NF-kB SEAP reporter activity,RAW-Dual [2]; [5],0.908
same,NF-kB SEAP reporter activity,RAW-Dual [2]; [6],1.04
same,NF-kB SEAP reporter activity,RAW-Dual [2]; [7],0.926
CC1(C)OCC(COC(=O)CCc2ccc(OCC(O)CNCCNC(=O)N3CCOCC3)cc2)O1.Cl (stereo not given),NF-kB SEAP reporter activity,RAW-Dual [1]; [10],0.97
same,NF-kB SEAP reporter activity,RAW-Dual [1]; [4],1.01
CC(C)(C)OC(=O)Nc1ccc(-c2cc(C(=O)NCCCCCCC(=O)NO)no2)cc1 (library stock concentration (final ~1000-fold dilution): 10 mM),NF-kB SEAP reporter activity,RAW-Dual [3]; agonist: LPS (TLR4) 0.1 ug/mL,6.9
same,NF-kB SEAP reporter activity,RAW-Dual [3]; [5],1.11
same,NF-kB SEAP reporter activity,RAW-Dual [3]; [6],1.33
same,NF-kB SEAP reporter activity,RAW-Dual [3]; [7],1.21
CC(C)(C)OC(=O)Nc1ccc(-c2cc(C(=O)NCCCCCCC(=O)NO)no2)cc1,NF-kB SEAP reporter activity,RAW-Dual [1]; [8],0.912
same,NF-kB SEAP reporter activity,RAW-Dual [1]; [9],1.81
CC(C)C1C(=O)NC(CCCNC(=N)N)C(=O)NCC(=O)NC(CC(=O)O)C(=O)NC(Cc2ccccc2)C(=O)N1C.O=C(O)C(F)(F)F (stereo not given),NF-kB SEAP reporter activity,RAW-Dual [1]; [10],0.977
same,NF-kB SEAP reporter activity,RAW-Dual [1]; [4],1.11
CC(C)C1C(=O)NC(CCCNC(=N)N)C(=O)NCC(=O)NC(CC(=O)O)C(=O)NC(Cc2ccccc2)C(=O)N1C.O=C(O)C(F)(F)F (stereo not given) (library stock concentration (final ~1000-fold dilution): 10 mM),NF-kB SEAP reporter activity,RAW-Dual [2]; agonist: LPS (TLR4) 0.1 ug/mL,0.99
same,NF-kB SEAP reporter activity,RAW-Dual [2]; [5],1.01
same,NF-kB SEAP reporter activity,RAW-Dual [2]; [6],0.985
same,NF-kB SEAP reporter activity,RAW-Dual [2]; [7],0.921
CC(=O)OC1(C(C)=O)CCC2C3C=C(C)C4=CC(=O)CCC4(C)C3CCC21C (stereo not given) (library stock concentration (final ~1000-fold dilution): 10 mM),NF-kB SEAP reporter activity,RAW-Dual [2]; agonist: LPS (TLR4) 0.1 ug/mL,0.908
same,NF-kB SEAP reporter activity,RAW-Dual [2]; [5],1.22
same,NF-kB SEAP reporter activity,RAW-Dual [2]; [6],1.13
same,NF-kB SEAP reporter activity,RAW-Dual [2]; [7],1.27
CC(=O)OC1(C(C)=O)CCC2C3C=C(C)C4=CC(=O)CCC4(C)C3CCC21C (stereo not given),NF-kB SEAP reporter activity,RAW-Dual [1]; [10],1.21
same,NF-kB SEAP reporter activity,RAW-Dual [1]; [4],1.14
O=C(NC1=CC(=O)[C@@H]2O[C@@H]2[C@@H]1O)c1ccccc1O (library stock concentration (final ~1000-fold dilution): 10 mM),NF-kB SEAP reporter activity,RAW-Dual [2]; agonist: LPS (TLR4) 0.1 ug/mL,0.954
same,NF-kB SEAP reporter activity,RAW-Dual [2]; [5],0.718
same,NF-kB SEAP reporter activity,RAW-Dual [2]; [6],0.356
same,NF-kB SEAP reporter activity,RAW-Dual [2]; [7],0.314
O=C(NC1=CC(=O)[C@@H]2O[C@@H]2[C@@H]1O)c1ccccc1O,NF-kB SEAP reporter activity,RAW-Dual [1]; [10],0.849
same,NF-kB SEAP reporter activity,RAW-Dual [1]; [4],0.949
CS(=O)(=O)O.O=C(OC1CC2CC3CC(C1)N2CC3=O)c1c[nH]c2ccccc12 (stereo not given),NF-kB SEAP reporter activity,RAW-Dual [1]; [10],0.712
same,NF-kB SEAP reporter activity,RAW-Dual [1]; [4],0.75
CS(=O)(=O)O.O=C(OC1CC2CC3CC(C1)N2CC3=O)c1c[nH]c2ccccc12 (stereo not given) (library stock concentration (final ~1000-fold dilution): 10 mM),NF-kB SEAP reporter activity,RAW-Dual [2]; agonist: LPS (TLR4) 0.1 ug/mL,0.646
same,NF-kB SEAP reporter activity,RAW-Dual [2]; [5],0.571
same,NF-kB SEAP reporter activity,RAW-Dual [2]; [6],0.906
same,NF-kB SEAP reporter activity,RAW-Dual [2]; [7],0.497
CCNC(=O)C#Cc1ccc2c(c1)NC(=O)/C2=C(\Nc1ccc(CN(C)C)cc1)c1ccccc1 (library stock concentration (final ~1000-fold dilution): 10 mM),NF-kB SEAP reporter activity,RAW-Dual [3]; agonist: LPS (TLR4) 0.1 ug/mL,0.241
same,NF-kB SEAP reporter activity,RAW-Dual [3]; [5],0.173
same,NF-kB SEAP reporter activity,RAW-Dual [3]; [6],0.074
same,NF-kB SEAP reporter activity,RAW-Dual [3]; [7],0.121
CCNC(=O)C#Cc1ccc2c(c1)NC(=O)/C2=C(\Nc1ccc(CN(C)C)cc1)c1ccccc1,NF-kB SEAP reporter activity,RAW-Dual [1]; [8],0.134
same,NF-kB SEAP reporter activity,RAW-Dual [1]; [9],0.297
C=CCn1c(=O)c2cnc(Nc3ccc(N4CCN(C)CC4)cc3)nc2n1-c1cccc(C(C)(C)O)n1,NF-kB SEAP reporter activity,RAW-Dual [1]; [8],1.14
same,NF-kB SEAP reporter activity,RAW-Dual [1]; [9],0.798
CCN(CC)CCOc1ccc(Nc2ncc3cc(-c4c(Cl)cccc4Cl)c(=O)n(C)c3n2)cc1 (library stock concentration (final ~1000-fold dilution): 10 mM),NF-kB SEAP reporter activity,RAW-Dual [3]; agonist: LPS (TLR4) 0.1 ug/mL,0.238
same,NF-kB SEAP reporter activity,RAW-Dual [3]; [5],0.236
same,NF-kB SEAP reporter activity,RAW-Dual [3]; [6],0.0747
same,NF-kB SEAP reporter activity,RAW-Dual [3]; [7],0.145
C=CC(=O)Nc1cccc(Nc2nc(Nc3ccc(OCCOC)cc3)ncc2F)c1 (library stock concentration (final ~1000-fold dilution): 10 mM),NF-kB SEAP reporter activity,RAW-Dual [2]; agonist: LPS (TLR4) 0.1 ug/mL,1.12
same,NF-kB SEAP reporter activity,RAW-Dual [2]; [5],0.8
same,NF-kB SEAP reporter activity,RAW-Dual [2]; [6],0.545
same,NF-kB SEAP reporter activity,RAW-Dual [2]; [7],0.672
